Source: PubChem BioAssay (NCATS)
Inconclusive results are not listed. Calls of active or inactive are those of the source. The call rests on the fitted dose curve; in most records, active means well fitted inhibition curve with a large enough effect; inconclusive means small, poorly fitted or top-dose-only effect; inactive means flat fitted curve, though single readings scatter.

Key:
Assay in all cases: qHTS profiling for inhibitors of Plasmodium falciparum proliferation (AID 504749); further: nearly all actives have a fitted effect of over 60% in size
Conditions in all cases: P. falciparum in erythrocytes, SYBR Green DNA, 72 h; series mostly up to 28.7 µM
[1] = test system: ATS95
Procedure, shortened: (§1)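 Parasite proliferation within erythrocytes, 72 h exposure. Endpoint: SYBR Green I fluorescence after overnight lysis at room temperature. Controls: 0.29 uM artemisinin, DMSO.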

[2] = test system: C2A
Procedure, shortened: as §1

[3] = test system: CP185
Procedure, shortened: as §1

[4] = test system: CP191
Procedure, shortened: as §1

[5] = test system: CP192
Procedure, shortened: as §1

[6] = test system: CP194
Procedure, shortened: as §1

[7] = test system: CP201
Procedure, shortened: as §1

[8] = test system: CP203
Procedure, shortened: as §1

[9] = test system: CP211
Procedure, shortened: as §1

[10] = test system: CP215
Procedure, shortened: as §1

[11] = test system: CP217
Procedure, shortened: as §1

[12] = test system: CP237
Procedure, shortened: as §1

[13] = test system: CP238
Procedure, shortened: as §1

[14] = test system: CP247
Procedure, shortened: as §1

[15] = test system: CP250
Procedure, shortened: as §1

[16] = test system: CP252
Procedure, shortened: as §1

[17] = test system: CP256
Procedure, shortened: as §1

[18] = test system: CP260
Procedure, shortened: as §1

[19] = test system: CP262
Procedure, shortened: as §1

[20] = test system: CP265
Procedure, shortened: as §1

Measured: Potency

CC(O)CN(C)C (stereo not given)
inactive: all assays above

[O]=[Bi][O][Bi]=[O]
inactive: all assays above

C=CCN1CCCC1CNC(=O)c1cc(S(N)(=O)=O)cc(OC)c1OC (stereo not given)
inactive: all assays above

S=C=Nc1ccc(N=C=S)cc1
inactive: all assays above

NC(=O)[C@H]1O[C@@H](O)[C@H](O)[C@@H](O)[C@@H]1O
inactive: all assays above

CCOC(=O)c1cc(-c2ccccc2)nc2ccc(C)cc12
inactive: all assays above

FC(F)(F)C(F)(F)C(F)(F)C(F)(F)C(F)(F)C(F)(F)F
inactive: all assays above

CCN(CC)C(=S)S
inactive: all assays above

O=C(O)C1=C(CSc2nnnn2CS(=O)(=O)O)CS[C@@H]2[C@H](NC(=O)[C@H](O)c3ccccc3)C(=O)N12
inactive: all assays above

OC[C@H]1O[C@@](CO)(O[C@H]2O[C@H](CO)[C@@H](O)[C@H](O)[C@H]2O)[C@@H](O)[C@@H]1O
inactive: all assays above

COC(=O)C(CN)c1c[nH]c2ccc(OC)cc12 (stereo not given)
inactive: all assays above

NCCN
inactive: all assays above

CC(C)CCC[C@@H](C)[C@H]1CC[C@H]2[C@@H]3CC[C@@H]4C[C@H](O)CC[C@]4(C)[C@H]3CC[C@]12C
inactive: all assays above

NC(N)=O
inactive: all assays above
